The values that follow come from PubChem BioAssay (NCI).

SMILES strings stand for the structures. Where “and” joins values, the source holds several entries; their conditions need not be identical. Equal entries are not always repeated. This is part of a sample that, as a whole, favours compounds with a hit. Of some 83,000 tested, about 20% had one in any assay.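 Results are percent growth after 48 hours of single-concentration exposure. 100 means growth as in untreated cells, lower positive values show inhibition; negative values down to -100 show cell death.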 A number with no mark means an inactive call. Calls of active or inactive are those of the source. Rule for the calls: active = growth percent below 10; inactive = the rest.

The test system of one assay is OVCAR-3 ovarian. Kind of assay: NCI-60 one-dose screen, 48 h (100 = growth as untreated, 0 = no growth, -100 = all killed). The following applies: 10 µM unless noted.
`Cc1ccc(S(=O)(=O)NCCCNc2nccc(-c3[nH]c(-c4ccccc4)nc3-c3ccc(F)c(O)c3)n2)cc1`: the growth is 132%. For `COc1cc(-c2nc(-c3ccccc3)[nH]c2-c2ccnc(NCCCNS(=O)(=O)c3ccc(C(F)(F)F)cc3)n2)ccc1Cl`, the growth is 33.6% and 39.6%. Consider `C#C[C@]1(O)CC[C@H]2[C@@H]3CC=C4c5sc(Nc6ncccc6C)nc5CC[C@]4(C)[C@H]3CC[C@@]21C`, for which the growth is 32.1%. With `CCOC(=O)c1c(NC(=O)c2cccc(C(F)(F)F)c2)sc2c3c(ccc12)OCN(C)C3`, the growth was -44.7% (active). For `COc1ccc(/C=N/NC(=O)CSc2nc(-c3cnccn3)cc(-c3cccs3)c2C#N)cc1`, the growth was 90.6%.

On to `CCCCCCN1C=C/C(=C\C(=O)n2ccc3ccccc32)c2ccccc21`, for which the growth was 58.4%. For `Cc1ccc(C(=O)CSc2nc3ccccc3c(=O)n2C)cc1`, the growth was 94.2%. For `O=C(CCCCCCNC(=O)C(O)(O)C(F)(F)F)Nc1ccc(-c2ccccc2)cc1`, the growth is -16.6% (active).

For the compound `COc1ccc(C2CC(c3cccc(OCCCCOc4cccc(C5=NN(C(C)=O)C(c6ccc(OC)cc6)C5)c4)c3)=NN2C(C)=O)cc1` (centres undefined), the growth was 68.2%. As to `Cn1cc(-c2nc(N)nnc2-c2c[nH]c3ccc(Br)cc23)c2cc(F)ccc21`, the growth was 99.6%. On to `Oc1[nH]c2ccc(Cl)cc2c1N=Nc1nc(N=Nc2c(O)[nH]c3ccc(Cl)cc23)nc(N2CCCCC2)n1`, for which the growth was 76.9%. Take `CC(=O)Nc1cc(N2CCOCC2)c2nc(NC(=O)c3[nH]c(C)c(Cl)c3Cl)sc2c1`: the growth is 72.3%. Take `C#CCN(C)CCCOc1ccc(NCc2ccc(/C=C/C(=O)NO)cc2)cc1Cl`: the growth was 11%. Same read-out and setting: in the case of `COC(=O)c1ccc(NC2=C(Cl)C(=O)c3nc(C)ccc3C2=O)cc1` it was 63.6%. Regarding `Cc1ccc2c(n1)C(=O)C(Cl)=C(Nc1cc(C(F)(F)F)cc(C(F)(F)F)c1)C2=O`, the growth was 37.3%. On to `COC(=O)c1cccc(NC2=C(Cl)C(=O)c3nc(C)ccc3C2=O)c1`, for which the growth was 4.2% (active).

For `COc1cc(C(C)=C(c2ccc(OCCN(C)C)cc2)c2ccc(OCCN(C)C)cc2)ccc1F`, the growth was 109%. As for `N#Cc1c(-c2cccs2)cc(-c2cnccn2)nc1SCC(=O)N/N=C/c1ccncc1`, the growth is 117%. Take `C#Cc1cc(OC)c(C(=O)Nc2ccc(F)cc2C(=O)Nc2cccc(S(=O)(=O)C(F)(F)F)c2)cn1`: the growth is -30.2% (active).

As to `NC1=NC2(CCCC2)N(c2ccc(S(=O)(=O)Nc3nccs3)cc2)C(N)=N1`, the growth is 116%. Regarding `Cn1cc(-c2nnc(N)nc2-c2c[nH]c3ccc(F)cc23)c2cc(Br)ccc21`, the growth is 10.7%. On the same count and under the same terms, as for `CCCN1C=C/C(=C\C(=O)n2ccc3ccccc32)c2ccccc21`, the figure is 87.3%.

In the case of `Cc1ccc2c(n1)C(=O)C(Cl)=C(Nc1ccc(C(C)C)cc1)C2=O`, the growth is -55.7% (active). As to `NCCNC(=O)c1cccc(COc2ccccc2NC(=O)c2cc(Cl)c(Cl)[nH]2)c1`, the growth is 109%. `Cc1cc(C)cc(NC2=C(Cl)C(=O)c3nc(C)ccc3C2=O)c1`: the growth was -0.41% (active). With `Cc1nc(/N=C(N)/N=C(\N)c2cccc(Br)c2)sc1C`, the growth is 47.2%. In the case of `Fc1ccc2nc(-c3cnn4cccnc34)sc2c1`, the growth was 84.2%.

`COc1ccc(C(=O)c2c(N)c(C#N)cn2-c2ccc(Cl)cc2Cl)cc1`: the growth was 106%.

`COc1ccc(C2CC(c3cccc(OCCCCOc4cccc(C5=NOC(c6ccc(OC)cc6)C5)c4)c3)=NO2)cc1` (centres undefined): the growth is 96.2%. Consider `CCN(CC)CCOc1ccc(C(=C(C)c2ccc(OC)cc2)c2ccc(OCCN(CC)CC)cc2)cc1`, for which the growth is -4.04% (active). For the compound `CN1CCN(c2ccc(Nc3nc(NCCCNS(=O)(=O)c4ccccc4)c4sccc4n3)cc2)CC1`, the growth was 74.3%. On to `CC1=C(C)C(=O)C(Nc2cccc(C(=O)OC(C)(C)C)c2)=C(Cl)C1=O`, for which the growth is 101%. Regarding `O=C(/C=C/c1cccc(F)c1)c1cccc(OCCCOc2cccc(C(=O)/C=C/c3cccc(F)c3)c2)c1`, the growth was 74.9%. In the case of `CC(Nc1ncnc2ccc(-c3cnc4cnccn34)cc12)c1ccccc1` (centres undefined), the growth is 67.5%. Consider `CC1CC(=O)C2=C(C1)Nc1ccc(Br)cc1CC2c1c[nH]c2ccc(Br)cc12` (centres undefined), for which the growth is 42.1%. For `C[C@@H]1OCC2(CCN(c3cnc(C(=O)Nc4cc(F)cc5cccnc45)cn3)CC2)[C@@H]1N`, the growth was 18.7%. The same measure, in the same setting: as for `C#CCOc1ccccc1C(OC(=O)c1ccccc1)C(=O)NC(C)(C)C(C)(C)C` (centres undefined), the figure is 99.9%; as for `O=C(CSc1nnc(-c2cccs2)n1-c1ccccc1)Nc1ccccc1F`, 86.9%.

For the next assay, the system named is HS 578T breast. The assay is described as above. As to conditions: 10 µM unless noted.
Regarding `Cc1ccc(S(=O)(=O)NCCCNc2nccc(-c3[nH]c(-c4ccccc4)nc3-c3ccc(F)c(O)c3)n2)cc1`, the growth was 99.6%. On to `COc1cc(-c2nc(-c3ccccc3)[nH]c2-c2ccnc(NCCCNS(=O)(=O)c3ccc(C(F)(F)F)cc3)n2)ccc1Cl`, for which the growth is 58.8% and 71.9%. Turning to `C#C[C@]1(O)CC[C@H]2[C@@H]3CC=C4c5sc(Nc6ncccc6C)nc5CC[C@]4(C)[C@H]3CC[C@@]21C`, the growth was -16.1% (active). Consider `CCOC(=O)c1c(NC(=O)c2cccc(C(F)(F)F)c2)sc2c3c(ccc12)OCN(C)C3`, for which the growth is 38.4%. On the same count and under the same terms, as for `COc1ccc(/C=N/NC(=O)CSc2nc(-c3cnccn3)cc(-c3cccs3)c2C#N)cc1`, the figure is 64.6%; as for `CCCCCCN1C=C/C(=C\C(=O)n2ccc3ccccc32)c2ccccc21`, 84.9%; as for `Cc1ccc(C(=O)CSc2nc3ccccc3c(=O)n2C)cc1`, 94.6%.

Consider `O=C(CCCCCCNC(=O)C(O)(O)C(F)(F)F)Nc1ccc(-c2ccccc2)cc1`, for which the growth is 33.8%. Consider `COc1ccc(C2CC(c3cccc(OCCCCOc4cccc(C5=NN(C(C)=O)C(c6ccc(OC)cc6)C5)c4)c3)=NN2C(C)=O)cc1` (centres undefined), for which the growth was 89.3%.

As to `Cn1cc(-c2nc(N)nnc2-c2c[nH]c3ccc(Br)cc23)c2cc(F)ccc21`, the growth is 96.4%.

Turning to `Oc1[nH]c2ccc(Cl)cc2c1N=Nc1nc(N=Nc2c(O)[nH]c3ccc(Cl)cc23)nc(N2CCCCC2)n1`, the growth was 36.2%. With `CC(=O)Nc1cc(N2CCOCC2)c2nc(NC(=O)c3[nH]c(C)c(Cl)c3Cl)sc2c1`, the growth was 31.3%. Same read-out and setting: in the case of `COC(=O)c1ccc(NC2=C(Cl)C(=O)c3nc(C)ccc3C2=O)cc1` it was 71.5%; in that of `Cc1ccc2c(n1)C(=O)C(Cl)=C(Nc1cc(C(F)(F)F)cc(C(F)(F)F)c1)C2=O`, 92.8%; in that of `COC(=O)c1cccc(NC2=C(Cl)C(=O)c3nc(C)ccc3C2=O)c1`, 102%.

Regarding `COc1cc(C(C)=C(c2ccc(OCCN(C)C)cc2)c2ccc(OCCN(C)C)cc2)ccc1F`, the growth was 101%.

As to `N#Cc1c(-c2cccs2)cc(-c2cnccn2)nc1SCC(=O)N/N=C/c1ccncc1`, the growth was 109%. Turning to `C#Cc1cc(OC)c(C(=O)Nc2ccc(F)cc2C(=O)Nc2cccc(S(=O)(=O)C(F)(F)F)c2)cn1`, the growth is -19.7% (active). `NC1=NC2(CCCC2)N(c2ccc(S(=O)(=O)Nc3nccs3)cc2)C(N)=N1`: the growth is 109%.

Regarding `Cn1cc(-c2nnc(N)nc2-c2c[nH]c3ccc(F)cc23)c2cc(Br)ccc21`, the growth was 7.85% (active).

Turning to `CCCN1C=C/C(=C\C(=O)n2ccc3ccccc32)c2ccccc21`, the growth is 101%. The same measure, in the same setting: as for `Cc1ccc2c(n1)C(=O)C(Cl)=C(Nc1ccc(C(C)C)cc1)C2=O`, the figure is 55.6%. Consider `NCCNC(=O)c1cccc(COc2ccccc2NC(=O)c2cc(Cl)c(Cl)[nH]2)c1`, for which the growth is 103%.

Take `Cc1cc(C)cc(NC2=C(Cl)C(=O)c3nc(C)ccc3C2=O)c1`: the growth was 11.1%. The same measure, in the same setting: as for `Cc1nc(/N=C(N)/N=C(\N)c2cccc(Br)c2)sc1C`, the figure is 73.1%.

As for `Fc1ccc2nc(-c3cnn4cccnc34)sc2c1`, the growth is 90.1%.

For the compound `COc1ccc(C(=O)c2c(N)c(C#N)cn2-c2ccc(Cl)cc2Cl)cc1`, the growth was 90.9%.

On to `COc1ccc(C2CC(c3cccc(OCCCCOc4cccc(C5=NOC(c6ccc(OC)cc6)C5)c4)c3)=NO2)cc1` (centres undefined), for which the growth is 109%. As for `CCN(CC)CCOc1ccc(C(=C(C)c2ccc(OC)cc2)c2ccc(OCCN(CC)CC)cc2)cc1`, the growth is -21.8% (active). Take `CN1CCN(c2ccc(Nc3nc(NCCCNS(=O)(=O)c4ccccc4)c4sccc4n3)cc2)CC1`: the growth is 80.3%. Take `O=C(/C=C/c1cccc(F)c1)c1cccc(OCCCOc2cccc(C(=O)/C=C/c3cccc(F)c3)c2)c1`: the growth was 93.8%. `CC(Nc1ncnc2ccc(-c3cnc4cnccn34)cc12)c1ccccc1` (centres undefined): the growth was 63.1%. Same read-out and setting: in the case of `CC1CC(=O)C2=C(C1)Nc1ccc(Br)cc1CC2c1c[nH]c2ccc(Br)cc12` (centres undefined) it was 58%; in that of `C[C@@H]1OCC2(CCN(c3cnc(C(=O)Nc4cc(F)cc5cccnc45)cn3)CC2)[C@@H]1N`, 66.6%; in that of `C#CCOc1ccccc1C(OC(=O)c1ccccc1)C(=O)NC(C)(C)C(C)(C)C` (centres undefined), 91.1%.

On to `O=C(CSc1nnc(-c2cccs2)n1-c1ccccc1)Nc1ccccc1F`, for which the growth is 91.6%.
